Assay results: ChEMBL document CHEMBL1961873, “Compounds: GSK PKIS; Assays: Nanosyn kinase panel” (2012)

Tests used:
[1] = target: Platelet-derived growth factor receptor beta (Homo sapiens) (UniProt P09619); settings: at 1 µM;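 also: each value is a mean percent inhibition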
[2] = target: Tyrosine-protein kinase FRK (Homo sapiens) (UniProt P42685); settings: at 0.1 µM
[3] = target: Tyrosine-protein kinase FRK (Homo sapiens) (UniProt P42685); settings: at 1 µM
[4] = target: Protein-tyrosine kinase 2-beta (Homo sapiens) (UniProt Q14289); settings: at 0.1 µM
[5] = target: Protein-tyrosine kinase 2-beta (Homo sapiens) (UniProt Q14289); settings: at 1 µM
[6] = target: Proto-oncogene tyrosine-protein kinase receptor Ret (Homo sapiens) (UniProt P07949); settings: at 0.1 µM
[7] = target: Proto-oncogene tyrosine-protein kinase receptor Ret (Homo sapiens) (UniProt P07949); settings: at 1 µM
[8] = tested on: Proto-oncogene tyrosine-protein kinase receptor Ret (Homo sapiens), P07949 [V804L]; settings: at 0.1 µM
[9] = tested on: Proto-oncogene tyrosine-protein kinase receptor Ret (Homo sapiens), P07949 [V804L]; settings: at 1 µM
[10] = tested on: Proto-oncogene tyrosine-protein kinase receptor Ret (Homo sapiens), P07949 [Y791F]; settings: at 0.1 µM
[11] = tested on: Proto-oncogene tyrosine-protein kinase receptor Ret (Homo sapiens), P07949 [Y791F]; settings: at 1 µM
[12] = target: Macrophage-stimulating protein receptor (Homo sapiens) (UniProt Q04912); settings: at 0.1 µM
[13] = target: Macrophage-stimulating protein receptor (Homo sapiens) (UniProt Q04912); settings: at 1 µM
[14] = target: Proto-oncogene tyrosine-protein kinase ROS (Homo sapiens) (UniProt P08922); settings: at 0.1 µM
[15] = target: Proto-oncogene tyrosine-protein kinase ROS (Homo sapiens) (UniProt P08922); settings: at 1 µM
[16] = target: Proto-oncogene tyrosine-protein kinase Src (Homo sapiens) (UniProt P12931); settings: at 0.1 µM
[17] = target: Proto-oncogene tyrosine-protein kinase Src (Homo sapiens) (UniProt P12931); settings: at 1 µM
[18] = target: Tyrosine-protein kinase Srms (Homo sapiens) (UniProt Q9H3Y6); settings: at 0.1 µM
[19] = target: Tyrosine-protein kinase Srms (Homo sapiens) (UniProt Q9H3Y6); settings: at 1 µM
[20] = target: Tyrosine-protein kinase SYK (Homo sapiens) (UniProt P43405); settings: at 0.1 µM;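 also: reported percentages are mean inhibition values for SYK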

Macrophage-stimulating protein receptor (Homo sapiens), sequence (Q04912 25-304 limits assumed): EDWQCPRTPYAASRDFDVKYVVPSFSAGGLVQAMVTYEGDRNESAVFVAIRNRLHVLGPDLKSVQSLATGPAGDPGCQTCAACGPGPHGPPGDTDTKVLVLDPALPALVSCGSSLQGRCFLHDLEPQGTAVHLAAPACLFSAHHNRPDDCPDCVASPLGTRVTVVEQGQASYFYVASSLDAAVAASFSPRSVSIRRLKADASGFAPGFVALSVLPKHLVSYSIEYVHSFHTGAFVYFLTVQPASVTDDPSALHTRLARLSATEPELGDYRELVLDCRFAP
Macrophage-stimulating protein receptor (Homo sapiens), sequence (Q04912 310-1400 limits assumed): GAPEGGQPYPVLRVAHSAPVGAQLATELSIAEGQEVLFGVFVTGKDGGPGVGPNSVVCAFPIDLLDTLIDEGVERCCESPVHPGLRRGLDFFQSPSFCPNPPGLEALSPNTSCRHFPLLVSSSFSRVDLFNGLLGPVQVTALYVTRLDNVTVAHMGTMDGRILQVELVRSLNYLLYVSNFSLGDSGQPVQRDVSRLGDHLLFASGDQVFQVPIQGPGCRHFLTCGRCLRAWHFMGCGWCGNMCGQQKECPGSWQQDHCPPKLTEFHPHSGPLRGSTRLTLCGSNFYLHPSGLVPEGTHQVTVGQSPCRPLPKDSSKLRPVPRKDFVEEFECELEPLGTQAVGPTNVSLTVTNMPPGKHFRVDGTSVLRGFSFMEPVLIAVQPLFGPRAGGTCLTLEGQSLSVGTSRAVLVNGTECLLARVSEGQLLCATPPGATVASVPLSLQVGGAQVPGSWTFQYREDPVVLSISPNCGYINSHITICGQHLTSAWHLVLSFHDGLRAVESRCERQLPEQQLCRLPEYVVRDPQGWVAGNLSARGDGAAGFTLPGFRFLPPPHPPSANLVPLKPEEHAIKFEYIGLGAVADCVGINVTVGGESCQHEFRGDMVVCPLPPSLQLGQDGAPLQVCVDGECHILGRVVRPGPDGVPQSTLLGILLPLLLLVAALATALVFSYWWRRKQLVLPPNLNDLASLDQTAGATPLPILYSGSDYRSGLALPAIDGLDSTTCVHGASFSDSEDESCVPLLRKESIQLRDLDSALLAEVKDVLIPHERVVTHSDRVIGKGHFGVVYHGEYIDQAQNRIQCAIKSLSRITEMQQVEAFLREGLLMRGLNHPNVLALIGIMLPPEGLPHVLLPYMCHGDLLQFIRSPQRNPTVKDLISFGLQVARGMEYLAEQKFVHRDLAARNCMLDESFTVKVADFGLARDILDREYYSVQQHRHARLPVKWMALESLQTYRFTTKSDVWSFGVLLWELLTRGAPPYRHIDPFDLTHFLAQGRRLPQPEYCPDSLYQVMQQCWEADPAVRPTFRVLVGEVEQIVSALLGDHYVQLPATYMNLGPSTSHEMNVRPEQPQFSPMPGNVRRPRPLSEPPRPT
Proto-oncogene tyrosine-protein kinase receptor Ret (Homo sapiens), sequence (P07949 whole entry): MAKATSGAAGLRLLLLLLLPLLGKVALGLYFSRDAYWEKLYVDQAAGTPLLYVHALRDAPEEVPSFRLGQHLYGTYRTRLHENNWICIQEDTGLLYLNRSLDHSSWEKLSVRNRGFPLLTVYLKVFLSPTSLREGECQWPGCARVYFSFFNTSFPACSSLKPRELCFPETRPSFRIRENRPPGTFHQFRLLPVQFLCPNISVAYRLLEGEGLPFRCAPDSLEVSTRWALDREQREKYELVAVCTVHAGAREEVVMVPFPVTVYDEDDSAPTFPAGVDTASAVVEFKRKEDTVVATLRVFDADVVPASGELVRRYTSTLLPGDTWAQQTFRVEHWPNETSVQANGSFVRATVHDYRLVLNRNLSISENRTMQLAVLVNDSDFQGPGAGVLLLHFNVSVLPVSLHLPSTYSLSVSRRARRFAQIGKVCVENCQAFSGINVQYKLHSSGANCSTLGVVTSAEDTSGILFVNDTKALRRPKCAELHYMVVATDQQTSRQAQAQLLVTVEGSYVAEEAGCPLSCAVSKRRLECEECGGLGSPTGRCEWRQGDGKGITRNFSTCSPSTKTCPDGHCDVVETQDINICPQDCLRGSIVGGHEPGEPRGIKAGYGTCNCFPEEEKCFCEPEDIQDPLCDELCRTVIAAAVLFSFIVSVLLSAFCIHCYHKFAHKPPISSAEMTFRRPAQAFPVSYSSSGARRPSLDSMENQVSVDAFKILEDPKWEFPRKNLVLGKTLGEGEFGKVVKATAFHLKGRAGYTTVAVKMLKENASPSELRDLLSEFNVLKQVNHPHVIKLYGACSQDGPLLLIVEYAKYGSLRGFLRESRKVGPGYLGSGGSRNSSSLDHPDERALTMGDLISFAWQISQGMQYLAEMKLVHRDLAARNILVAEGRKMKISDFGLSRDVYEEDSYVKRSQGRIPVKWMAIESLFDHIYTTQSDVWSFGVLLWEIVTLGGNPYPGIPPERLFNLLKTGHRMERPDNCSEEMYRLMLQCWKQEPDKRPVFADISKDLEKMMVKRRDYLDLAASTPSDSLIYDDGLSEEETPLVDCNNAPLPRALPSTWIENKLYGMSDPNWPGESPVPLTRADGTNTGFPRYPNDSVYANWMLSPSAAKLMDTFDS
Proto-oncogene tyrosine-protein kinase receptor Ret (Homo sapiens), P07949 [Y791F], sequence (P07949 whole entry Y791F): as the sequence (P07949 whole entry) above, with Y791F counted along it
Proto-oncogene tyrosine-protein kinase receptor Ret (Homo sapiens), P07949 [V804L], sequence (P07949 whole entry V804L): as the sequence (P07949 whole entry) above, with V804L counted along it
Tyrosine-protein kinase FRK (Homo sapiens), sequence (P42685 whole entry): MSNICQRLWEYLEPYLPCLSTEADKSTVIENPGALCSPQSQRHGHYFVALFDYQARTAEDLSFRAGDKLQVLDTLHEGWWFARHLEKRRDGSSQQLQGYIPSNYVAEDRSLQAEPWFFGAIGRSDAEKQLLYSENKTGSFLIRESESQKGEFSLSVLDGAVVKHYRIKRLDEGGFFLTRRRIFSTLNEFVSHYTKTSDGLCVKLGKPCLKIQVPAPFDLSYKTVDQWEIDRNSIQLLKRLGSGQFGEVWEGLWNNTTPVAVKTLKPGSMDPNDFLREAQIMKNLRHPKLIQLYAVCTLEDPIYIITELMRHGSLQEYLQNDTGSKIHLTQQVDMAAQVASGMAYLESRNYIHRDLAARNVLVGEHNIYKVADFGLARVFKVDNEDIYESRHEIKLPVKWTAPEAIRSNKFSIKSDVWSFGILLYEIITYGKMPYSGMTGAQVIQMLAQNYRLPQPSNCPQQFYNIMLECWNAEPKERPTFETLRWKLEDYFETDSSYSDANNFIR
Proto-oncogene tyrosine-protein kinase Src (Homo sapiens), sequence (P12931 2-536 limits assumed): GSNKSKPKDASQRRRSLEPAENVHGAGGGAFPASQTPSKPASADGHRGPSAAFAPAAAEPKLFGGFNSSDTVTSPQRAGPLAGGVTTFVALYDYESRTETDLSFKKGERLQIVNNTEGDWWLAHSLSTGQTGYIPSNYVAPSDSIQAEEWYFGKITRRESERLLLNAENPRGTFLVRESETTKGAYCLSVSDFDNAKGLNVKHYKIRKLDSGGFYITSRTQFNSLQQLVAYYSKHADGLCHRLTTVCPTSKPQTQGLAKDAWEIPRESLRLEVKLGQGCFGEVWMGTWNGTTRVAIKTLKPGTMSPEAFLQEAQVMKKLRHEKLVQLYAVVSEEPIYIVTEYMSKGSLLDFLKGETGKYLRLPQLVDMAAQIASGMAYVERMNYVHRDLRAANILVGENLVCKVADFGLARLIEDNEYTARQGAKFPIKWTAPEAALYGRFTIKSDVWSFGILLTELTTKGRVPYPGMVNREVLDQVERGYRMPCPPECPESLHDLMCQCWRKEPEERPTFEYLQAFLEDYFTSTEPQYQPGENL
Platelet-derived growth factor receptor beta (Homo sapiens), sequence (P09619 whole entry): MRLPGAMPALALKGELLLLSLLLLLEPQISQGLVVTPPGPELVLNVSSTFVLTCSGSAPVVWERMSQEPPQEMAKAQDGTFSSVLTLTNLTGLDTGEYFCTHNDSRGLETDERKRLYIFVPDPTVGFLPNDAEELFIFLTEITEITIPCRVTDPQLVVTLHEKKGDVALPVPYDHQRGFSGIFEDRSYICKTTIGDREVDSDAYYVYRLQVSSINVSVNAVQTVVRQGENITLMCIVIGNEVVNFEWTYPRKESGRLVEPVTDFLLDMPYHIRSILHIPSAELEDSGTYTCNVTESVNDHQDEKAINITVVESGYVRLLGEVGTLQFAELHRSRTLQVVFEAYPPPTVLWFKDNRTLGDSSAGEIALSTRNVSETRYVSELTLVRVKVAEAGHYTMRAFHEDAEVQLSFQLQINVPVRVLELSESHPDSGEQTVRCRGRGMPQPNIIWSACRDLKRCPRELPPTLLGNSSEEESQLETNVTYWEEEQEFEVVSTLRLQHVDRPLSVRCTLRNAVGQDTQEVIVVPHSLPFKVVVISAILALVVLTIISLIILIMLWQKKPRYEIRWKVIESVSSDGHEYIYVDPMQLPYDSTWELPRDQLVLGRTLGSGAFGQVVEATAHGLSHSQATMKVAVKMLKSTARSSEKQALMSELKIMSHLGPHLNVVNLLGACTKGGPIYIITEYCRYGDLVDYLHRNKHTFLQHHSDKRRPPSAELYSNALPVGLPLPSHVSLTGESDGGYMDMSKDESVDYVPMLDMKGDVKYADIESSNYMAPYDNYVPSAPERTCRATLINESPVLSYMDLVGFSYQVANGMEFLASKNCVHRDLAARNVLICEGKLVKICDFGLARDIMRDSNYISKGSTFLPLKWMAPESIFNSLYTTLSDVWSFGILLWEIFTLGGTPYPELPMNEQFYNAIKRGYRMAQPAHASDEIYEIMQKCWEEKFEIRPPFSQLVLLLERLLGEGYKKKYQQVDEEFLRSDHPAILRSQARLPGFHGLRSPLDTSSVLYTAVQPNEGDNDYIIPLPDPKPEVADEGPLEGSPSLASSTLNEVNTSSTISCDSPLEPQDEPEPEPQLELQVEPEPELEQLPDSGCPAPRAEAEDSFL

Row | SMILES | inhibition [1] [%] | inhibition [2] [%] | inhibition [3] [%] | inhibition [4] [%] | inhibition [5] [%] | inhibition [6] [%] | inhibition [7] [%] | inhibition [8] [%] | inhibition [9] [%] | inhibition [10] [%] | inhibition [11] [%] | inhibition [12] [%] | inhibition [13] [%] | inhibition [14] [%] | inhibition [15] [%] | inhibition [16] [%] | inhibition [17] [%] | inhibition [18] [%] | inhibition [19] [%] | inhibition [20] [%]
1 | CS(=O)(=O)CCNCc1nc(-c2ccc3ncnc(Nc4ccc(F)c(Cl)c4)c3c2)cs1 | 9.07 | -0.58 | 2.43 | -0.72 | 1.64 | 4.76 | 13.1 | 5.1 | 11 | 7.75 | 31 | 1.17 | -0.2 | -1.86 | 1.3 | 8.61 | 9.31 | -0.09 | 1.81 | 2.81
2 | NC(=O)c1ccc(-c2nc(-c3ccccn3)c(-c3ccc4c(c3)OCO4)[nH]2)cc1 | 7.47 | 0.98 | -0.16 | 1.97 | 6.61 | 6.29 | 8.97 | 4.67 | 5.88 | 6.95 | 13.7 | -0.12 | -1.49 | 2.07 | 2.89 | 3.87 | 4.86 | 2.17 | 1.98 | 0.63
3 | COc1cc2ncn(-c3cc(OCc4ccccc4C(F)(F)F)c(C(N)=O)s3)c2cc1OC | 83.5 | 3.08 | 3.46 | 2.32 | 19.4 | 14.5 | 41.6 | 10.4 | 34.3 | 17.9 | 50.6 | 4.5 | 8.36 | 5.76 | 20.6 | 8.15 | 21.2 | -2.2 | -0.81 | -2.39
4 | CC1=C(C(=O)Nc2ccc3[nH]ncc3c2)C(c2ccc(Cl)c(Cl)c2)CC(=O)N1 (stereo not given) | 6.02 | 1.03 | 7.47 | 6.27 | 8.74 | 5.65 | 22.8 | 3.81 | 16.5 | 8.05 | 25.4 | 3.91 | 15 | 2.14 | 8.67 | 17.4 | 24.9 | 1.99 | -3.08 | -3.45
5 | CN1CCC(C(=O)Nc2n[nH]c3nnc(-c4ccccc4)cc23)CC1 | 7.79 | 2.63 | 2.86 | 13.3 | 15.2 | 1.29 | 2.61 | 4.66 | 14.7 | 3.08 | 10 | -1.52 | 14.1 | 5.55 | 9.8 | 9.17 | 8.13 | -0.14 | -5.75 | -4.25
6 | CCn1c(-c2nonc2N)nc2c(C#CC(C)(C)O)nc(CN3CCCC3)cc21 | 12.2 | 0.91 | -0.12 | -0.18 | -7.23 | -0.08 | 9.99 | 0.92 | 4.79 | 5.91 | 14.5 | 27.6 | -5.13 | 2.54 | 3.85 | 0.78 | 0.68 | -1.37 | -0.75 | 6.45
7 | CCn1c(-c2nonc2N)nc2cnc(Oc3cccc(NC(=O)c4ccc(OCCN5CCOCC5)cc4)c3)cc21 | 9.39 | 2.25 | 0.86 | 4.56 | 13 | 6.91 | 10.4 | 2.37 | 6.08 | 5.99 | 7.86 | 3.1 | 5 | 8.56 | 11 | 3.92 | 7.72 | -0.56 | -0.69 | -4.21
8 | COc1ccc(-c2nn3ncccc3c2-c2ccnc(Nc3ccc(Cl)c(C(F)(F)F)c3)n2)cc1 | 5.76 | 1.65 | 0.79 | 5.54 | 10.5 | 2.17 | -0.91 | 2.33 | 6.71 | 2.51 | 13.3 | -1.78 | 2.44 | 2.34 | 2.35 | 1.05 | 9.68 | 0.23 | 1.79 | -1.43
9 | CCn1c(-c2nonc2N)nc2c(C#CC(C)(C)O)nc(OC[C@@H](N)c3ccccc3)cc21 | 50.8 | 1.13 | 1.5 | -0.92 | 9.22 | 7.49 | 41.1 | 2.03 | 14.4 | 10.7 | 47.4 | 11.5 | 6.11 | 2.07 | 11.2 | 2.45 | 0.1 | 1.94 | 5.92 | -1.58
10 | CCCN1CCC(Oc2cc(Nc3nc(Nc4cccc(F)c4C(N)=O)c4cc[nH]c4n3)c(OC)cc2Cl)CC1 | 8.63 | -0.17 | 0.23 | 38.2 | 92.4 | 7.67 | 12.8 | 3.55 | 15.5 | 4.36 | 16.9 | 1.16 | 6.9 | 8.27 | 38.9 | -3.73 | 6.62 | 2.85 | 0.37 | 1.01
11 | COC(=O)Nc1nc2cc(Oc3ccc(NC(=O)Nc4cccc(C(=O)O)c4)cc3)ccc2[nH]1 | 16.2 | 0.4 | 0.91 | -5.8 | 6.37 | 7.47 | 14.1 | 2.8 | 15 | 1.53 | 26.3 | 0.89 | 5.64 | -2.86 | 3.11 | 1.83 | 7.71 | 0.44 | 0.74 | 5.41
12 | O=C1NC(=O)C(c2ccc(Cl)cc2)=C1Nc1ccc(Cl)c(C(=O)O)c1 | 6.67 | -0.84 | 0.85 | -2.28 | 3.24 | 3.14 | 2.98 | 0.34 | -0.69 | 0.25 | -1.73 | -4.02 | 2.12 | 1.45 | 3.13 | 0.48 | -1.52 | 0.85 | 2.75 | -1
13 | NS(=O)(=O)c1cccc(-c2ccc3c(NC(=O)C4CC4)n[nH]c3c2)c1 | 5.08 | 0.47 | 1.64 | -7.23 | 5.72 | 2.41 | 1.62 | -0.14 | -1.66 | -2.8 | -2.02 | 6.3 | 3.46 | 3.46 | 5 | -4.15 | -1.21 | -0.76 | -1.91 | -1.3
